MCL1 BIM primary – inhibitors of human MCL1 binding to BIM-BH3 peptide | inhibition, % at 10.9 µM | AID 2057 | GST-MCL1 / FITC-Bim-BH3 fluorescence polarization | Q07820 | 320,000 tested, 0.68% active;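 active means inhibition above the mean inhibition of all tested compounds plus 3 SD, set per campaign, cut at about 40% in these data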;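 further: 0% = DMSO wells and 100% = unlabeled Bim-BH3 peptide control; higher means more loss of mP so more displacement of Bim peptide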
Target sequence (Q07820 whole entry, looked up): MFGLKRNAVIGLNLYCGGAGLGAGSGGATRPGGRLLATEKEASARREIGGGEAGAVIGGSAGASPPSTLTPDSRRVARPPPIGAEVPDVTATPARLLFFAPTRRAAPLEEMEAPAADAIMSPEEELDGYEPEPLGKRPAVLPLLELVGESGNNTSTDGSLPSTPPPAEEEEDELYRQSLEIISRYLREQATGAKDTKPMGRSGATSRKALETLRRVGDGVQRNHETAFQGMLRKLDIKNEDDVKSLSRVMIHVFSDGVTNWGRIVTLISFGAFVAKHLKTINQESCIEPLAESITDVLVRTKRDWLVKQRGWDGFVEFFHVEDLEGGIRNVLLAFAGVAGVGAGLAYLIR
GLD-1 RNA inh – GLD-1-TGE RNA interaction inhibition (C. elegans). purified GLD-1 + fluorescein TGE RNA, fluorescence polarization. inhibition, % at 5.96 µM. 320,000 tested, 0.44% active. AID 2280;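 active means percent inhibition above a per-plate cutoff, the plate mean of test compounds plus 3 SD, cut at about 30% in these data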;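 further: 0% = DMSO wells with GLD-1 and probe and 100% = wells lacking GLD-1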
Mcl1 Bid PPI – disrupts binding of human Mcl-1 to Bid peptide; inhibition, % at 21.7 µM; 220,000 tested, 0.97% active; TR-FRET Mcl-1/Bid-Dy647 peptide binding, 1536-well; AID 1021; Q07820;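 active means compounds that cut the binding signal by more than half at the single screening dose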;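 further: His-tagged Mcl-1 with europium anti-His antibody binding Bid BH3 peptide; 0% = Mcl-1 plus peptide wells and 100% = peptide-only wells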
Bim-Mcl-1 – human Bim-Mcl-1 interaction inhibition; Q07820; Bead-based flow cytometry, Bim peptide-Mcl-1 binding; inhibition, % at 10 µM; 190,000 tested, 0.1% active; AID 1009; in the data active means inhibition above about 40%;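 further: 0% = no compound tracer wells and 100% = peptide blocker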
Mcl1-Noxa inh – Mcl-1/Noxa interaction inhibition | TR-FRET Mcl-1/Noxa peptide binding, 2 h | Q07820 | inhibition, % at 21.7 µM | 220,000 tested, 1.5% active;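 active means compounds that cut the protein-peptide binding signal by more than 50% relative to plate controls in a single-dose test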;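 further: His-tagged Mcl-1 with rhodamine Noxa BH3 peptide and terbium anti-His antibody; 0% = Mcl-1 plus Noxa peptide wells and 100% = peptide-only wells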
Bcl-xL primary – blocks human Bcl-xL binding to Bim BH3 peptide. Q07817. GST-Bcl-xL / FITC-Bim BH3 peptide fluorescence polarization. inhibition, % at 10.9 µM. 320,000 tested, 0.7% active. AID 2129;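 active means inhibition above the mean of all tested compounds plus 3 SD, cutoff set per campaign, cut at about 30% in these data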;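 further: 0% = DMSO wells and 100% = unlabeled Bim-BH3 peptide competitor; inhibitors lower millipolarization by displacing the labeled peptide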
Target sequence (Q07817 whole entry, looked up): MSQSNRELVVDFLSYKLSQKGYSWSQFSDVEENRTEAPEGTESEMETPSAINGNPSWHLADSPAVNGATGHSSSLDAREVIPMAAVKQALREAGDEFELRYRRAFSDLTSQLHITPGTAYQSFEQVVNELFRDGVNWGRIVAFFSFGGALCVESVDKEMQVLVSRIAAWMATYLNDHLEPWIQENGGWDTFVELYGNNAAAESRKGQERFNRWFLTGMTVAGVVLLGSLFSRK
GLD1 RNA confirm – GLD-1 TGE RNA interaction inhibition, confirmation; shares compounds with GLD-1 RNA inh; GLD-1/FL-TGE RNA fluorescence polarization, biochemical; inhibition, % at 5.96 µM; 550 tested, 10% active; AID 2459;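 active means average inhibition across triplicates above the hit cutoff set in the primary screen, cut at about 32% in these data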;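 further: 0% = GLD-1 with RNA probe and DMSO and 100% = wells lacking GLD-1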
The depositor's hits bear a star; . = no result shown. Rows were chosen to be rich in hits. Some 2.3% of all compounds tested hit in one or more screens of this group.

SMILES | MCL1 BIM primary | GLD-1 RNA inh | Mcl1 Bid PPI | Bim-Mcl-1 | Mcl1-Noxa inh | Bcl-xL primary | GLD1 RNA confirm
CCOC(=O)CC(=O)CSc1nc2ccc(OC)cc2cc1C | 47* | 34* | -15 | 0 | 12 | 36* | -5
CC1CN(C(=O)C2CC2)C(C)CN1C(=O)C1CC1 (stereo unspecified) | 3 | 34* | -11 | -5 | -3 | 2 | -5
CCOC(=O)N1CCN(C2=Nc3cccc4cccc2c34)CC1 | 39 | 49* | -8 | 0 | 5 | 39* | 30
COc1ccccc1C(=O)Nc1ccc(-c2nnn(CC(=O)N3CCN(C(=O)c4ccco4)CC3)n2)cc1 | -4 | 51* | -9 | 1 | 20 | 0 | -6
Cc1cc(C)nc(SCc2ccc(C(=O)N/N=C3\CCCC(=O)C3)cc2)n1 | 14 | 43* | -41 | 3 | -7 | 8 | -9
CCN(c1ccccc1)S(=O)(=O)c1ccc(Cl)c(NC(=O)CSc2n[nH]c(N)n2)c1 | -2 | 39* | -36 | 0 | -1 | -1 | 0
Cc1ccc(S(=O)(=O)/N=C2/NC(=O)/C(=C/c3ccccn3)S2)cc1 | 6 | -1 | 1 | 0 | 31 | 8 | .
O=C(COC(=O)C1CC1)Nc1ncc(Cl)cc1Cl | 30 | 15 | . | . | . | 24 | .
CSc1ccc(CN2CCN(C(=O)CC(C)C)CC2)cc1 | 2 | 4 | . | . | . | 6 | .
CC(C)c1ccc(C(=O)NNC(=O)c2ccncc2)cc1 | -2 | -4 | . | . | . | 0 | .
Clc1ccccc1/C=N/NC1=Nc2cccc3cccc1c23 | 15 | 48* | -6 | -2 | -8 | 23 | 22
CN(CC(=O)Nc1n[nH]c(=S)s1)S(=O)(=O)c1cccc2cccnc12 | -10 | 112* | . | . | . | -4 | 0
Cc1cc(NC(=O)CSc2nc(-c3ccccc3)cs2)no1 | 4 | -7 | 3 | -1 | -3 | 2 | .
Cc1ccccc1OCCOC(=O)c1ccc(S(=O)(=O)N2CCCC2)cc1 | 5 | 1 | . | . | . | 3 | .
c1ccc(CSc2nc3ncccn3n2)cc1 | 8 | 0 | . | . | . | 6 | .
CC(=O)N1CCN(C2=Nc3cccc4cccc2c34)CC1 | 36 | 43* | -15 | -2 | 18 | 37* | 38*
CCCCN(C(=O)c1cc2ccccc2o1)c1c(N)n(CC(C)C)c(=O)[nH]c1=O | -1 | 6 | 15 | 0 | 20 | 2 | .
O=C(COC(=O)Cc1ccsc1)Nc1ccc(Cl)cc1F | . | 4 | . | . | . | . | .
c1cc2c3c(cccc3c1)C(N1CCOCC1)=N2 | 31 | 45* | -16 | . | 19 | 29 | 32*
O=C(Cn1ccc(NC(=O)OCc2ccccc2)nc1=O)NCc1ccc2c(c1)OCO2 | 1 | 7 | . | . | . | 1 | .
CCOC(=O)C1CC(=O)c2cc(OC)c(OC)cc2C1 (stereo unspecified) | -1 | 60* | -2 | . | 4 | -1 | 1
Cc1nc(C)c(C(=O)N2CCCC(C(=O)c3cc(F)ccc3F)C2)s1 (stereo unspecified) | -2 | -5 | . | . | . | 3 | .
C[C@H](NC(=O)OC(C)(C)C)C(=O)NCC1CCC(C(=O)N[C@@H](Cc2ccccc2)C(=O)O)CC1 (stereo partly specified) | 3 | -2 | . | . | . | 7 | .
Cc1cc2ccccc2n1CCNC(=O)c1cccs1 | 39 | 49* | -9 | 6 | 12 | 42* | 6
COc1ccc(N2C(=O)[C@@H]3[C@H](C2=O)[C@H](C(=O)c2ccc(OC(C)=O)cc2)N2N=CC=C[C@@H]32)cc1 | 2 | 2 | -46 | 4 | 8 | 7 | .
SMILES | MCL1 BIM primary | GLD-1 RNA inh | Mcl1 Bid PPI | Bim-Mcl-1 | Mcl1-Noxa inh | Bcl-xL primary | GLD1 RNA confirm
Cc1cc(CNC(=O)CC2C(=O)NCCN2Cc2ccccc2C(F)(F)F)on1 (stereo unspecified) | 12 | 10 | -24 | -2 | -4 | 21 | .
CC(/C=C/c1ccc(N(C)C)cc1)=N\N=C1\NC(=O)CC(C(=O)Nc2ccccc2)S1 (stereo unspecified) | -18 | 33* | -50 | 0 | -26 | -9 | -83
COc1cccc(NC(=O)CN(C)C(=O)CSc2ccc3c(c2)OCCO3)c1 | -1 | 0 | . | . | . | 0 | .
Cc1c(Cl)cnc(NC(=O)COC(=O)CCS(=O)(=O)c2ccccc2)c1Cl | 14 | 4 | -24 | -2 | 28 | 17 | .
Nc1ccccc1C(=O)NC12CC3CC(CC(C3)C1)C2 | 0 | 2 | . | . | . | -4 | .
CCOc1ccc2[nH]c(=O)c(CN(Cc3cccs3)Cc3nnnn3C(C)(C)CC)cc2c1 | 4 | 109* | 9 | 0 | -2 | 7 | -5
Cc1ccc(S(=O)(=O)N2CCOCC2)cc1C(=O)OCC(=O)NCCc1ccccc1 | . | -1 | . | . | . | . | .
COc1ccccc1-c1cnn2c(NC3CCCC3)cc(C)nc12 | 2 | 66* | . | . | . | -2 | -2
Nc1nnnn1/N=C/c1cc(Cl)ccc1O | 26 | 38* | . | . | . | 23 | 46*
O=C(O)[C@@H]1[C@@H]2C[C@@H]2CN1c1ncccc1[N+](=O)[O-] | 47* | 39* | -32 | -1 | 19 | 47* | -2
CC(=O)Oc1ccc(C(=O)[C@H]2[C@H]3C(=O)N(c4ccccc4)C(=O)[C@H]3[C@@H]3C=CC=NN32)cc1 | 22 | 31* | -35 | -1 | 21 | 26 | 3
Cc1oc2c(CN3CCCC3)c(O)ccc2c(=O)c1-c1ccccc1 | 3 | 4 | -32 | 2 | -5 | 1 | .
COc1cccc(NC(=O)CN(C)C(=O)Cc2c(C)nc3ccccc3c2C)c1 | -11 | -4 | . | . | . | -2 | .
COc1ccc(/C=c2\s/c(=C(/C#N)C(=O)NCc3ccco3)n(-c3ccccc3)c2=O)cc1 | 2 | -5 | -9 | 0 | 10 | 2 | .
O=C(CC1N=C2c3ccccc3N=C(SCc3ccc(Cl)cc3)N2C1=O)NCc1ccco1 (stereo unspecified) | 30 | 39* | 3 | 1 | 21 | 24 | 16
Nc1nc2ccccc2nc1N | 6 | -2 | -1 | 6 | 14 | 15 | .
COc1cccc2c1C(=O)c1c(O)c3c(c(O)c1C2=O)C[C@@](O)(C(C)=O)C[C@@H]3O[C@H]1C[C@H](N)[C@H](O)[C@H](C)O1 | . | . | -6 | 3 | -3 | . | .
Cc1ccc(OCC(=O)c2ccc(Cl)s2)c([N+](=O)[O-])n1 | 18 | 31* | -105 | -1 | 49 | 18 | -5
CC1CN(C2=Nc3cccc4cccc2c34)CC(C)O1 (stereo unspecified) | 35 | 47* | 0 | 0 | -15 | 38* | 36*
COc1cc(O)cc2cc3c(c(O)c12)C(=O)CC(C)(O)O3 (stereo unspecified) | 43* | 34* | -111 | . | 50 | 38* | 49*
